# RORgamma inh – inhibitors of mouse ROR gamma transcriptional activity; P51450; Drosophila S2 Gal4-RORgamma UAS-luciferase reporter, 20 h; Potency, µM (doses to about 53.6 µM), for inactives: top-dose activity change, negative = inhibition, most hits filed as inhibitors; actives 5.4% (n = 310,000); note: potency is the fitted concentration of half-maximal effect; % is set by controls: 0 for no effect and ±100 for the full control effect; nearly all actives have a fitted effect of over 60% in size
#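 Drosophila S2 cells stably expressing Gal4-DBD/mouse RORγ fusion under metallothionein promoter plus UAS-luciferase; compound 1 h, then 700 uM CuSO4 induction for 20 h at ambient temperature; inhibition read as reduced luminescence.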
# TRPV1 PAM – enhances activation of the human vanilloid receptor TRPV1. Q8NER1. TRPV1-expressing cells, Fluo-8 calcium influx, capsaicin EC20 potentiation. potentiation, % at 8.33 µM. actives 0.02% (n = 320,000); in the data active = potentiation above about 80%; inconclusive = between about 30% and that limit; note: 0% is about no effect
# Target sequence (Q8NER1 whole entry, looked up): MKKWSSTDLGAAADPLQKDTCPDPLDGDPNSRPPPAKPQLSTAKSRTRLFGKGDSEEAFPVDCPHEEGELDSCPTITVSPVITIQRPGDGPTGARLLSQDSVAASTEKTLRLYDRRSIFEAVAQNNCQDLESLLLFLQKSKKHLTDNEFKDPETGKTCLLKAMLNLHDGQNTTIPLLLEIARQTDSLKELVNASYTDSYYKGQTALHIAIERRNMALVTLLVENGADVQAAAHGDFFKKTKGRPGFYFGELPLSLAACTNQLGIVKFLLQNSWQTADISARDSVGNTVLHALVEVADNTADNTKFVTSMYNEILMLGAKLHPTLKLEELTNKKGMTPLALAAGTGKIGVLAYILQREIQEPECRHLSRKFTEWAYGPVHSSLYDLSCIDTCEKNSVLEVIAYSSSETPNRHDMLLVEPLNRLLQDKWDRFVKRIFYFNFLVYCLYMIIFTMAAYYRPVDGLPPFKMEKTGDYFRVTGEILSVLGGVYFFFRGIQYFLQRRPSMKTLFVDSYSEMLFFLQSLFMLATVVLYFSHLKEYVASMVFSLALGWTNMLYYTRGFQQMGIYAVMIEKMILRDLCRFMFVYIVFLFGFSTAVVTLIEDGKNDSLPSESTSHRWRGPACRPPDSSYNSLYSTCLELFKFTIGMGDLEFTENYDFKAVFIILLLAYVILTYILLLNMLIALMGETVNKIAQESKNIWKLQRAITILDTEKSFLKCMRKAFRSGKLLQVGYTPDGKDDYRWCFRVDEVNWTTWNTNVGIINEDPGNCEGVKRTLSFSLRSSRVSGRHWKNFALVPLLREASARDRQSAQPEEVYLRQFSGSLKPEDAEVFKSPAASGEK
#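 Fluo-8 calcium influx in TRPV1-expressing cells, kinetic read (ex 480/em 520 nm). Compound added and read 3 min for agonist activity, followed by capsaicin at EC20 final and 2 min further read for enhancement.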
# TRPV1 agonist – agonists of human vanilloid receptor 1 (TRPV1); actives 0.19% (n = 320,000); Q8NER1; activation, % at 8.33 µM; TRPV1-expressing cells, Fluo-8 calcium influx, agonist mode; in the data active = activation above about 80%; inconclusive = between about 30% and that limit; note: 0% is about no effect
#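 TRPV1-expressing cells were cultured overnight at 35.5C and loaded with Fluo-8 calcium dye for 40 to 90 min at room temperature. After a 10 s baseline, compound was added and calcium influx was read kinetically for 3 min (ex 480/em 520 nm).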
# uPA generation – cell surface uPA generation inhibition | cell surface uPA generation assay, qHTS | Potency, µM (top dose mostly 38.3 µM), for inactives: at the top dose activity change, negative = inhibition, usual class: inhibitors | actives 0.31% (n = 330,000) | AID 540303; active = well fitted inhibition curve with a large enough effect; inconclusive = small, poorly fitted or top-dose-only effect; inactive = no such curve, though single readings can be large or run the other way; tested in mouse RAW 264.7 cells; note: potency is the fitted concentration of half-maximal effect; % is set by controls: 0 for no effect and ±100 for the full control effect; nearly all actives have a fitted effect of over 55% in size
# Gal4-VP16 FLuc – Gal4-VP16 reporter inhibition counter-screen. Drosophila S2 Gal4-VP16 UAS-luciferase, luminescence, 20 h. Potency, µM (highest dose often 53.6 µM), for the others: top-dose activity, negative = inhibition, usual class: inhibitors. actives 3.5% (n = 310,000);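 note: Gal4-VP16 expression switched on by copper sulfate through the metallothionein promoter; potency is the fitted concentration of half-maximal effect; % is set by controls: 0 for no effect and ±100 for the full control effect; nearly all actives have a fitted effect of over 50% in size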
# * hit, by the source's call; ? = inconclusive; . = no result shown; [ ] = another dose, or the depositor's remark. Only some compounds are listed: those with a hit (about 5.8% of all), similar ones and a draw of the others. Unless noted, calls come from the whole dose curve; as a rule, active = well fitted curve in the direction sought with a large enough effect; inconclusive = small, poorly fitted or top-dose-only effect, or another doubt; inactive = no such curve, though single readings can be large; an effect the other way counts as inactive or inconclusive.
SMILES,RORgamma inh,TRPV1 PAM,TRPV1 agonist,uPA generation,Gal4-VP16 FLuc
CCCOC(=O)c1c(NC(=O)CCC(=O)O)sc2c1CCCCC2,8.3%,-0.9,4.6,5.5%,5.0%
NC(=O)c1cccc(C[C@H](C(=O)O)N2C(=O)c3ccc(C(=O)O)cc3C2=O)c1,5.2%,.,.,.,-3.6%
CCOc1cc(NC(=S)Nc2ccccc2)c(OCC)cc1NC(=O)c1ccc(OC)cc1,3.98µM*,.,.,2.6%,11.2µM*
Cc1cc(NC(=O)NC2CCCN2S(=O)(=O)c2ccc(Cl)cc2)no1 (stereo unspecified),2.6%[10 µM],4.4,-1.0,2.6%,-1.6%
COc1ccc(C(=O)NC(=S)NNC(=O)c2cccc(C)c2)cc1,.,.,.,2.8%,.
Cc1ccc(/C=N/n2c(C3CCCCC3)n[nH]c2=S)s1,3.16µM*,-12.5,25.2,-1.8%,3.16µM*
C[C@]12C=CC(=O)C=C1CCC1C2C(=O)C[C@]2(C)C1CC[C@]2(O)C(=O)CO (stereo partly specified),9.6%,.,.,.,0.6%
CC(C)ON(C(C(=O)NO)C(C)C)S(=O)(=O)c1ccc(-c2ccccc2)cc1 (stereo unspecified),10µM*,.,.,.,?
CN(C)c1ncc2nc(-c3ccc(Cl)cc3)c(=O)n(-c3ccccc3)c2n1,-8.5%,.,.,.,-3.4%
Cc1ccccc1C(=O)N1CCN(c2ccc(NC(=S)NC(=O)c3cccs3)cc2)CC1,2.82µM*,4.2,1.1,?,5.62µM*
Cc1ccc(-c2cc(-c3ccccc3[N+](=O)[O-])[nH]n2)c(O)c1,17.8µM*,-5.2,16.6,.,?
O=C(NCc1cccc(Cl)c1)c1cc(COc2ccc3ncccc3c2)on1,-70.7%,-15.5,25.3,-4.1%,10µM*
O=[N+]([O-])c1cccc(NC(=S)NCCc2ccccc2)c1,16.3%,0.5,1.5,-5.9%,?
COc1cc(OC)c2c(-c3cccc(-c4ccc(NC(C)=O)cc4)c3)cc(=O)oc2c1,-18.1%,.,.,?,-16.1%
COc1ccc(N2CCN(C(=O)C3CCC(Cn4c(=S)[nH]c5ccccc5c4=O)CC3)CC2)cc1 (stereo unspecified),3.55µM*,5.6,4.0,.,7.08µM*
CC1=C(C(=O)OC(C)C)C(c2cccc([N+](=O)[O-])c2)n2c(cc(=O)[nH]c2=S)N1 (stereo unspecified),12.6µM*,14.4,-5.8,-0.2%,-18.2%
CS(=O)(=O)N(CCc1ccccc1)CC(=O)N1CCN(Cc2ccc3c(c2)OCO3)CC1,35.4%,22.1,-1.7,-1.9%,?
N#Cc1cc2c(nc1SCc1nc3ccccc3[nH]1)CCC2,10µM*,-16.4,?,.,11.2µM*
NNC(=S)NCc1cccnc1,8.91µM*,2.4,-3.0,3.5%,?
CNC(=O)c1ccccc1-c1cn(C)c2ccccc2c1=O,16.7%,13.1,-2.5,-17.2%,8.7%
CCN(CC(=O)Nc1ccc(Br)cc1)CC(=O)Nc1cc(C)on1,.,-1.8,6.1,1.1%,.
CCc1ccc(NC(=O)CSc2nc(=O)n3cc(C)ccc3n2)cc1,.,10.8,-2.4,-4.2%,.
COc1ccc(C(=O)NC(=S)N2CCNC(=O)C2)cc1Br,15.8µM*,6.5,1.7,-6.1%,?
C/C(=N\NC(=O)c1cc(Br)ccc1O)c1cccc(NC(=O)c2ccccc2F)c1,11.2µM*,-2.4,-2.2,1.4%,1.2%
O=C(CCCN1C(=O)c2ccccc2C1=O)OC1CSCC1NC(=O)c1ccccc1 (stereo unspecified),-9.6%,2.6,3.2,5.4%,-4.6%
SMILES,RORgamma inh,TRPV1 PAM,TRPV1 agonist,uPA generation,Gal4-VP16 FLuc
COc1cc(C(=O)OCC(=O)c2cc(C)n(C)c2C)cc(OC)c1OC,-0.8%,5.7,2.8,-10.5%,-3.5%
Cc1cccc(Nc2nc3c(s2)CCCC3)c1,-6.1%,-6.0,7.6,-3.3%,-17.7%
CCCN1C(=O)CC(c2ccco2)Sc2ccccc21 (stereo unspecified),15.8µM*,-18.4,?,.,?
O=C(CNc1ccccc1)NNC1=NCCC1,?,-2.3,-2.5,8.5%,?
c1ccn2cc(C34CC5CC(CC(C5)C3)C4)nc2c1,5.62µM*,-11.6,15.2,5.9%,22.4µM*
Cn1c(-c2ccc(C(C)(C)C)cc2)n[nH]c1=S,3.16µM*,-27.2,28.7,1.2%,5.62µM*
COc1ccc([N+](=O)[O-])c(S(=O)(=O)c2ccccc2)n1,2.51µM*,4.4,7.5,?,5.01µM*
COC(=O)c1nnc(SC)nc1C(=O)OC,-17.7%,.,.,.,-3.2%
Cc1ccc(-n2c(-c3ccccc3)c[nH]c2=S)cc1,2.24µM*,6.8,-2.7,.,6.31µM*
Cc1ccc(-c2n[nH]c(=S)n2/N=C\c2ccco2)cc1,6.31µM*,7.8,-6.5,-1.7%,5.62µM*
CCCCOc1ccc(C(C)NC(=O)C2CCCN(S(=O)(=O)CCC)C2)cc1 (stereo unspecified),28.4%,-3.6,6.6,4.9%,-4.1%
Cc1ccc(/C=N/NC(=O)c2nnn(-c3nonc3N)c2-c2ccccc2)o1,10µM*,10.8,8.0,3.4%,?
Cn1cccc1CC(=O)N/N=C/c1cccc2ccccc12,16.1%,12.1,9.7,3.5%,-2.3%
O=C(Cc1c(F)cccc1Cl)N/N=C/c1cccnc1,-6.4%,-3.5,1.2,4.3%,4.7%
COC(=O)c1ccccc1-c1ccc(/C=N/NC(N)=O)o1,-3.8%,-21.8,-2.8,-3.6%,5.4%
C=CCn1c(-c2cnn(-c3ccccc3)c2N)n[nH]c1=S,?,28.2,-0.7,-3.4%,20.6%
Cc1ccc(C(=O)Nc2cccc(C(=O)N/N=C/c3ccc(O)cc3)c2)cc1,-16.7%,7.1,3.7,-9.2%,?
Oc1ccc(/C=N/n2c(C3CCCCC3)n[nH]c2=S)c(O)c1,-16.0%,8.7,0.5,-11.5%,-3.2%
Cc1ncsc1CCC(=O)N1CCCC(Nc2ccc(C(C)C)cc2)C1 (stereo unspecified),40.1%,0.0,83.7*,8.1%,0.1%
C=CCNC(=S)Nc1ccc2nc(C)c(C)nc2c1,-36.8%,1.3,1.7,0.2%,-5.6%
CC(C)(C)NC(=S)NCc1cccnc1,-34.8%,.,.,.,-11.8%
Cc1ccc2c(c1)sc(=NC(=O)c1cccs1)n2C,8.91µM*,-6.1,10.2,?,7.94µM*
Cc1ccc([N+](=O)[O-])cc1S(=O)(=O)Nc1ccc(N2CCOCC2)cc1,5.4%,-1.2,0.0,-3.1%,-9.2%
CC(C)(C)NC(=S)NC(=O)C12CC3CCC(CC(C3)C1)C2,2.82µM*,-6.5,10.2,0.3%,4.47µM*
Cc1cc(C)n(-c2nc(Nc3ccccc3C)nc(-n3nc(C)cc3C)n2)n1,2.82µM*,-20.7,11.4,.,10µM*
NC(=O)C1CCN(CC(=O)c2c[nH]c3ccc(F)cc23)CC1,-34.8%,?,-0.9,0.4%,15.8µM*

# Screening data deposited in PubChem BioAssay by National Center for Advancing Translational Sciences (NCATS).
